# Reference: the supplement of paper PMC10670038
# Where a name gives a salt, the structure may show the parent alone. ± gives the standard deviation of the averaged measurements. In all, about 2,000 compounds were measured (“relative cell viability vs DMSO, compound alone”: median about 1.1, lowest 2% from about 0.29 on). Only a selection was taken, and the lowest values are over-represented in it overall.
# Test system: TE10
# Assay: relative cell viability vs DMSO, compound alone (fraction); TE10 is an esophageal squamous carcinoma line; higher = less cytotoxic
# Details: 2 µM; 48 h
# Procedure: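 TE10 ESCC cells (1,000/well, 384-well plates) were treated with Selleck bioactive library compounds at 2 uM alone for 48 h. Viability was read by CellTiter-Glo and expressed relative to DMSO wells. Two technical replicates (A, B).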
row,SMILES,relative cell viability
1,C[N+]1(C)CCC(=C(c2ccccc2)c2ccccc2)CC1 [Diphemanil Methylsulfate],0.918 ± 0.097
2,OCCOCCN1CCN(C2=Nc3ccccc3Sc3ccccc32)CC1 [Quetiapine Fumarate],1.079 ± 0.0073
3,Cc1cc(/C=C2/SC(=S)NC2=O)c(C)n1-c1cccnc1 [Optovin],1.06 ± 0.031
4,C[C@@H](O)[C@H]1C(=O)N2C(C(=O)OCOC(=O)C(C)(C)C)=C(SC3CN(C4=NCCS4)C3)[C@H](C)[C@H]12 [Tebipenem Pivoxil],1.14 ± 0.037
5,C[C@@]12C[C@@]3(O)O[C@@H](O1)[C@]1(COC(=O)c4ccccc4)[C@H]3C[C@@]12O[C@@H]1O[C@H](CO)[C@@H](O)[C@H](O)[C@H]1O [Paeoniflorin],1.04 ± 0.029
6,CC(C=CC(=O)NO)=CC(C)C(=O)c1ccc(N(C)C)cc1 (configuration not stated) [Trichostatin A (TSA)],0.0876 ± 0.0041
7,CN(C)c1ccc(C(=O)NCCCCCCC(=O)NO)cc1,0.627 ± 0.043
8,COC1C(O)CC(=O)OC(C)CC=CC=CC(OC2CCC(N(C)C)C(C)O2)C(C)CC(CC=O)C1OC1OC(C)C(OC2CC(C)(O)C(O)C(C)O2)C(N(C)C)C1O (configuration not stated) [Spiramycin],1.11 ± 0.04
9,C[C@H](CCC(=O)O)[C@H]1CC[C@H]2[C@@H]3[C@@H](O)C[C@@H]4C[C@H](O)CC[C@]4(C)[C@H]3CC[C@]12C [Ursodiol],0.96 ± 0.08
10,COCCCOc1cc(C[C@@H](C[C@H](N)[C@@H](O)C[C@H](C(=O)NCC(C)(C)C(N)=O)C(C)C)C(C)C)ccc1OC [Aliskiren Hemifumarate],1.19 ± 0.037
11,COc1ccc(-c2ccc3c(N4CCOC[C@@H]4C)nc(N4CCOC[C@@H]4C)nc3n2)cc1CO,0.4942 ± 0.0022
12,C[C@H](NC(=O)/C(C#N)=C/c1cccc(Br)n1)c1ccccc1,1.14 ± 0.032
13,N#CC(=Cc1ccc(O)c(O)c1)C(=O)NCc1ccccc1 [AG-490 (Tyrphostin B42)],1.196 ± 0.001
14,CCC[C@H](NC(=O)/C(C#N)=C/c1cccc(Br)n1)c1ccccc1 [Degrasyn (WP1130)],0.206 ± 0.019
15,COc1c(C)c(C(=O)c2ccc(N)c(C(=O)O)c2)n2ccccc12,1.04 ± 0.041
16,N#C[C@@H]1C[C@@H]2C[C@@H]2N1C(=O)[C@@H](N)C12CC3CC(CC(O)(C3)C1)C2 [Saxagliptin],1.02 ± 0.083
17,O=C1c2ccccc2-c2n[nH]c3cccc1c23,1.27 ± 0.0019
18,CCN=C1N[C@@H]2[C@@H](O)[C@H](O)[C@@H](CO)O[C@@H]2S1 [Thiamet G],1.04 ± 0.037
19,OCc1ccc(-c2ccc(-c3ccc(CO)s3)o2)s1,0.0807 ± 0.0069
20,Cc1c(Cc2ccc3ccccc3n2)c2cc(F)ccc2n1CC(=O)O,1.08 ± 0.054
21,CCOC(=O)[C@H](CCc1ccccc1)N[C@H]1CCCN2CCC[C@@H](C(=O)O)N2C1=O [Cilazapril Monohydrate],1.011 ± 0.004
22,Nc1nc(F)nc2c1ncn2[C@@H]1O[C@H](CO)[C@@H](O)[C@@H]1O [Fludarabine],0.291 ± 0.0055
23,Nc1ncnc2c1ncn2[C@@H]1O[C@H](CO)[C@@H](O)[C@@H]1O [Vidarabine],1.08 ± 0.033

row,SMILES,relative cell viability
1,Nc1nc(Cl)nc2c1ncn2[C@@H]1O[C@H](CO)[C@@H](O)[C@@H]1F [Clofarabine],0.932 ± 0.038
2,Nc1nc2c(ncn2[C@@H]2O[C@H](CO)[C@@H](O)[C@H]2O)c(=O)[nH]1 [Guanosine],1.06 ± 0.032
3,Nc1ncnc2c1ncn2[C@@H]1O[C@H](CO)[C@@H](O)[C@H]1O [Adenosine],1.165 ± 0.0028
4,Nc1nc(F)nc2c1ncn2[C@@H]1O[C@H](COP(=O)(O)O)[C@@H](O)[C@@H]1O [Fludarabine Phosphate],0.214 ± 0.058
5,CCN(CC)CCOC(=O)c1ccc(N)cc1Cl [Chloroprocaine HCl],1.15 ± 0.027
6,Nc1nc2c(ncn2COC(CO)CO)c(=O)[nH]1 [Ganciclovir],1.069 ± 0.0057
7,O=C(/C=C/N1C[C@H]2C[C@@H]1CN2c1ccccn1)c1ccccc1O,1.06 ± 0.02
8,COc1ccc(-n2nc(C(N)=O)c3c2C(=O)N(c2ccc(N4CCCCC4=O)cc2)CC3)cc1 [Apixaban],1.1 ± 0.027
9,Cc1coc2c1C(=O)C(=O)c1c-2ccc2c(C)cccc12 [Tanshinone I],1.11 ± 0.051
10,CO[C@H]1/C=C/O[C@@]2(C)Oc3c(C)c(O)c4c(O)c(c(/C=N/N5CCN(C)CC5)c(O)c4c3C2=O)NC(=O)/C(C)=C\C=C\[C@H](C)[C@H](O)[C@@H](C)[C@@H](O)[C@@H](C)[C@H](OC(C)=O)[C@@H]1C [Rifampin],1.049 ± 0.003
11,COc1cc(-c2ncn(/C=C\C(=O)OC(C)C)n2)cc(C(F)(F)F)c1,0.26 ± 0.011
12,O=C(/C=C/n1cnc(-c2cc(C(F)(F)F)cc(C(F)(F)F)c2)n1)N1CC(F)(F)C1,0.473 ± 0.06
13,O=C(/C=C\n1cnc(-c2cc(C(F)(F)F)cc(C(F)(F)F)c2)n1)NNc1ccccn1 [Verdinexor (KPT-335)],0.3315 ± 0.0025
14,O=C(/C=C\n1cnc(-c2cc(C(F)(F)F)cc(C(F)(F)F)c2)n1)NNc1cnccn1,0.2768 ± 0.0027
15,CCN(CC)CCNC(=O)c1c(C)[nH]c(/C=C2\C(=O)Nc3ccc(F)cc32)c1C [Sunitinib Malate],1.11 ± 0.037
16,CCN(CC)CCNC(=O)c1c(C)[nH]c(/C=C2\C(=O)Nc3ccc(F)cc32)c1C [Sunitinib],1 ± 0.095
17,Cc1[nH]nc2ccc(-c3cncc(OC[C@@H](N)Cc4ccccc4)c3)cc12,0.5847 ± 0.0027
18,C[C@]12CC[C@H](O)CC1=CC[C@@H]1[C@@H]2CC[C@]2(C)C(n3cnc4ccccc43)=CC[C@@H]12 [Galeterone],1.06 ± 0.14
19,CO[C@H]1C[C@@H]2CC[C@@H](C)[C@@](O)(O2)C(=O)C(=O)N2CCCC[C@H]2C(=O)O[C@H]([C@H](C)C[C@@H]2CC[C@H](n3cnnn3)[C@H](OC)C2)CC(=O)[C@H](C)/C=C(\C)[C@@H](O)[C@@H](OC)C(=O)[C@H](C)C[C@H](C)/C=C/C=C/C=C/1C [Zotarolimus(ABT-578)],0.888 ± 0.073
20,CC(=O)Oc1cccc2c1C(=O)c1c(OC(C)=O)cc(C(=O)O)cc1C2=O [Diacerein],1.11 ± 0.023
21,C=CC(=O)N1CC(=Cc2ccc([N+](=O)[O-])cc2)C(=O)C(=Cc2ccc([N+](=O)[O-])cc2)C1,0.0554 ± 0.0028
22,CC1(C)C=C(CN2C/C(=C\c3ccc(F)cc3)C(=O)/C(=C/c3ccc(F)cc3)C2)C(C)(C)N1O,0.8405 ± 0.0057
23,CNC(=O)c1c(F)cccc1Nc1nc(Nc2cc3c(cc2OC)CCN3C(=O)CN(C)C)nc2[nH]ccc12,1.06 ± 0.052

row,SMILES,relative cell viability
1,CC[C@@H](C)Nc1cc(C(=O)N[C@H]2C[C@H]3CC[C@@H](C2)N3c2ccc(C(=O)C3CC3)cn2)c(C)cc1C(N)=O,0.449 ± 0.023
2,O=C(O)c1cc(/N=N/c2ccc(S(=O)(=O)Nc3ccccn3)cc2)ccc1O [Sulfasalazine],1.04 ± 0.026
3,CCc1nc(-c2cccc(C)c2)c(-c2ccnc(NC(=O)c3ccccc3)c2)s1,1.0779 ± 0.0008
4,Cc1ccc([N+](=O)[O-])cc1S(=O)(=O)N(C)/N=C/c1cnc2ccc(Br)cn12,0.287 ± 0.012
5,COc1cc(C(C)=O)ccc1O [Apocynin],1.07 ± 0.059
6,CCCCOc1c(C(=O)c2c(F)cc(C)cc2F)c[nH]c2nncc1-2,0.904 ± 0.014
7,CCOC(=O)CCNc1cc(N2CCc3ccccc3CC2)nc(-c2ccccn2)n1,0.957 ± 0.1
8,CNC[C@@H](O)c1ccc(O)c(O)c1 [L-Adrenaline],1.06 ± 0.028
9,COCC[n+]1c2c(n(Cc3cnccn3)c1C)C(=O)c1ccccc1C2=O [YM155 (Sepantronium Bromide)],0.0556 ± 0.0047
10,CC1(C)S[C@@H]2[C@H](NC(=O)[C@H](NC(=O)N3CCNC3=O)c3ccccc3)C(=O)N2[C@H]1C(=O)O [Azlocillin sodium salt],1.09 ± 0.026
11,CC(C)(OCc1nn(Cc2ccccc2)c2ccccc12)C(=O)O [Bindarit],1.1 ± 0.053
12,C=C[C@]1(C)C[C@@H](OC(=O)CS[C@@H]2C[C@H]3CC[C@@H](C2)N3C)[C@]2(C)[C@H](C)CC[C@]3(CCC(=O)[C@H]32)[C@@H](C)[C@@H]1O [Retapamulin],1.29 ± 0.028
13,CCC[C@@H]1C[C@@H](C(=O)N[C@@H]([C@H]2O[C@H](SC)[C@H](O)[C@@H](O)[C@H]2O)[C@@H](C)O)N(C)C1 [Lincomycin HCl],1.12 ± 0.073
14,CCC(=O)Nc1cccc(Oc2nc(Nc3ccc(N4CCN(C)CC4)cc3OC)ncc2Cl)c1,1.16 ± 0.059
15,Clc1ccc(Nc2nnc(Cc3ccncc3)c3ccccc23)cc1 [Vatalanib (PTK787) 2HCl],1.16 ± 0.022
16,Cc1[nH]c2ccccc2c1CCNC(=O)c1cccs1,1.08 ± 0.069
17,Cc1[nH]c2ccccc2c1CCNCc1ccc(/C=C/C(=O)NO)cc1 [Panobinostat (LBH589)],0.0672 ± 0.00084
18,CN(C)Cc1ccc(S(=O)(=O)n2ccc(/C=C/C(=O)NO)c2)cc1 [Resminostat],0.908 ± 0.028
19,COc1ccc(-c2coc3cc(O)ccc3c2=O)cc1 [Formononetin],0.901 ± 0.044
20,O=C(O)c1ccc(C=C2SC(=S)N(c3cccc(C(F)(F)F)c3)C2=O)cc1,1.04 ± 0.026
21,O=C(CCCN1CC=C(n2c(=O)[nH]c3ccccc32)CC1)c1ccc(F)cc1 [Droperidol],1.08 ± 0.044
22,Cc1ccc(S(=O)(=O)c2ccc([N+](=O)[O-])o2)cc1,0.286 ± 0.0092
23,NC(=O)N/N=C/c1ccc([N+](=O)[O-])o1 [Nitrofural],1.02 ± 0.057

row,SMILES,relative cell viability
1,COc1ccc(/C=C/C(=O)C2(C(=O)/C=C/c3ccc(OC)c(OC)c3)CCCCC2)cc1OC,0.726 ± 0.088
2,Cc1c(F)cc(C(=O)NC2CC2)cc1-c1ccc(C(=O)NCC(C)(C)C)cn1,0.959 ± 0.18
3,Cc1c(Nc2ncccc2C(=O)O)cccc1C(F)(F)F [Flunixin Meglumin],0.994 ± 0.028
4,COc1cc2c(cc1OC)CN(CCc1ccc(NC(=O)c3cccc4c(=O)c5cccc(OC)c5[nH]c34)cc1)CC2,1.03 ± 0.056
5,CNCCc1ccccn1 [Betahistine 2HCl],0.903 ± 0.18
6,COC1=CC(=O)C[C@@H](C)[C@]12Oc1c(Cl)c(OC)cc(OC)c1C2=O [Griseofulvin],1.12 ± 0.06
7,O[C@@H](COc1cccc2ncccc12)CN1CCN(C2c3ccccc3[C@@H]3[C@H](c4ccccc42)C3(F)F)CC1 (some centres not stated),1.14 ± 0.082
8,CCn1c(N)c(C(=O)NC)c(=O)c2ccc(C#CC(C)(O)COC)nc21 (configuration not stated),0.979 ± 0.17
9,CN(Cc1cnc2nc(N)nc(N)c2n1)c1ccc(C(=O)N[C@@H](CCC(=O)O)C(=O)O)cc1 [Methotrexate],0.143 ± 0.0081
10,Cc1nc(=O)c2cc(CN(C)c3ccc(C(=O)N[C@@H](CCC(=O)O)C(=O)O)s3)ccc2[nH]1 [Raltitrexed],1.07 ± 0.086
11,C#CCC(Cc1cnc2nc(N)nc(N)c2n1)c1ccc(C(=O)N[C@@H](CCC(=O)O)C(=O)O)cc1 (some centres not stated) [Pralatrexate],0.1336 ± 0.00088
12,CC(C)c1cnn2c(NCc3ccccc3)cc(NCCCCCCN)nc12,1.08 ± 0.063
13,CNC(=O)CN1CCC(Oc2cc3c(Nc4cccc(Cl)c4F)ncnc3cc2OC)CC1 [AZD8931 (Sapitinib)],1.21 ± 0.015
14,Cc1c(C(N)=O)cc([N+](=O)[O-])cc1[N+](=O)[O-] [Dinitolmide],1.0978 ± 0.00018
15,Cc1ccccc1C(C(=O)NC1CCCCC1)N(C(=O)Cn1ccnc1C)c1cccc(F)c1 (configuration not stated),0.989 ± 0.22
16,CCCCCCCCCCCCCCCC[N+](C)(C)C [Cetrimonium Bromide (CTAB)],1.05 ± 0.039
17,CC1=NN(c2ccc(C(=O)O)cc2)C(=O)C1=Cc1ccc(-c2cc(C)c(C)cc2[N+](=O)[O-])o1,1.04 ± 0.022
18,Nc1nc(CC(=O)Nc2ccc(CCNC[C@H](O)c3ccccc3)cc2)cs1 [Mirabegron],0.954 ± 0.11
19,NC(=O)c1cccc(-c2cccc(OC(=O)NC3CCCCC3)c2)c1,1.17 ± 0.024
20,CC#CC(=O)Nc1ccc2ncnc(Nc3cccc(Br)c3)c2c1,0.773 ± 0.043
21,CN(C)c1ccc(C(=C2C=CC(=[N+](C)C)C=C2)c2ccc(N(C)C)cc2)cc1 [Crystal Violet],0.278 ± 0.006
22,CN(C)C(=O)c1cc2cnc(Nc3ccc(N4CCNCC4)cn3)nc2n1C1CCCC1,1.147 ± 0.008
23,Nc1c(CC(=O)O)cccc1C(=O)c1ccc(Br)cc1 [Bromfenac Sodium],1.09 ± 0.046
